ALR H2O2 inh: inhibitors of human ALR sulfhydryl oxidase, primary screen, biochemical, H2O2 detection, HRP-luminol luminescence, single point; FAD-linked sulfhydryl oxidase ALR (Homo sapiens), P55789; purified ALR, DTT oxidation; inhibition, % (concentration not given with the values); 290,000 compounds, 3.8% hits; AID 485317, 2010;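 active = mean replicate inhibition above about 79%, with every replicate also reaching it, limit read from the data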
Target sequence (P55789 whole entry, looked up): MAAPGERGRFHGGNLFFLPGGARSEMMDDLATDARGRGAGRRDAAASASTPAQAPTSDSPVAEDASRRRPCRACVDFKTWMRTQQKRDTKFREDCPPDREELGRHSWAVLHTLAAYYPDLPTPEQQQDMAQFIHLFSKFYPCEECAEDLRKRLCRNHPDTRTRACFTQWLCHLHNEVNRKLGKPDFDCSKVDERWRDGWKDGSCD
Granule exo inh: LAMP-1 surface exposure blockers, TALL-104 cells – cell-based, flow cytometry, MLPCN library, primary screen | TALL-104 LAMP-1 surface exposure; cells stimulated with thapsigargin and PMA | AID 651702, 2012 | 360,000 compounds, 0.66% hits | inhibition, % at 10 µM;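 active = inhibition above about 55%, limit read from the data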
GASC-1 inh: inhibitors of GASC-1 histone demethylase, primary screen, biochemical, fluorescence, DELFIA europium; Lysine-specific demethylase 4C (Homo sapiens), Q9H3R0; AID 2099, 2009; inhibition, % at 2.35 µM; 330,000 compounds, 0.069% hits; GST-JMJD2C(1-420) H3K9me3 demethylation;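 active = more than half of a compound's replicate wells show inhibition beyond 50%, single wells judged on their own value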;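 note: signal counts dimethyl H3K9 product captured on neutravidin plate; 0% = median of DMSO wells and 100% = 0.3 times that DMSO median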
Target sequence (Q9H3R0 1-420 limits assumed): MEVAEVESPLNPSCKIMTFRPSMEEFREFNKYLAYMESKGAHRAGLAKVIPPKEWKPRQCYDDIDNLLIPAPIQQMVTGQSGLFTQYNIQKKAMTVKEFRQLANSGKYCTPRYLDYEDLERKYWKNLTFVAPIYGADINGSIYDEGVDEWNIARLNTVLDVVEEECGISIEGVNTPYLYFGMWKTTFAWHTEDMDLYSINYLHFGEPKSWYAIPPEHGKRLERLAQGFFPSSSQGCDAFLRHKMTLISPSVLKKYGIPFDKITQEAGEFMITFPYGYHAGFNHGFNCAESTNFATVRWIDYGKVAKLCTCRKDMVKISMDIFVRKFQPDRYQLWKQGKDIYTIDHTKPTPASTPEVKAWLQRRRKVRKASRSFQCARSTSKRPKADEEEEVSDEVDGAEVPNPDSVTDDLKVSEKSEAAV
M18AAP inhibitor: PfM18AAP inhibitors, malaria aminopeptidase, primary screen, biochemical, QFRET, recombinant enzyme; M18 aspartyl aminopeptidase (Plasmodium falciparum 3D7); H-Glu-NHMec fluorogenic cleavage; inhibition, % at 7.35 µM; 290,000 compounds, 1.2% hits; AID 1822, 2009;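 active = inhibition above the campaign mean inhibition over all tested compounds plus 3 SD, cut at about 28% in these data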;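 note: 0% = plate median of test compound wells and 100% = 2 mM ZnCl2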
SMARCA2 activ: SMARCA2 (BRM) function activators, primary screen, cell-based, luminescence, high throughput; 370,000 compounds, 1% hits; activation, % at 9.1 µM; MG213 cells, MMTV-luciferase reporter, dexamethasone, overnight; AID 652017, 2013; in the data active = activation above about 7.8%;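 note: 0% = vehicle wells and 100% = reference activator wells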
beta cell repl: inducers of MIN6 beta-cell proliferation, primary screen, ATP luminescence, uHTS; proliferation, % at 10 µM; 330,000 compounds, 0.29% hits; MIN6 cells proliferation, ATPlite luminescence, 48 h; cells starved in 0.2% serum; 100% = growth in 10% serum;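 active = compounds whose signal lies at least 3.5 SD above the mean of all wells on their plate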;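 note: 0% = DMSO-treated cells in low-serum medium and 100% = 10% serum control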
SMARCA2 act conf: SMARCA2 (BRM) function activators, confirmation, cell-based, luminescence, triplicate; shares compounds with SMARCA2 activ; MG213 cells, MMTV-luciferase with dexamethasone, overnight; MG213 cells expressing E1A, Rb sequestered; DMSO wells 0%, reference activator 100%; activation, % at 9.1 µM; 3,500 compounds, 30% hits; AID 652260, 2013;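 active = activation above its plate's cutoff, the mean activation of tested wells plus 3 SD, cut at about 7.9% in these data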
VP16 Luc act: GAL4-VP16 luciferase reporter activation, counter-screen for SMARCA2 (BRM) activator project, cell-based, pG5luc, luminescence, high throughput; shares compounds with SMARCA2 activ; HEK293 GAL4-VP16 pG5luc reporter; scaled: DMSO wells 0%, SAHA wells 100%; activation, % at 9.1 µM; 3,500 compounds, 41% hits;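 active = activation above the solvent-only control well mean plus 3 SD, averaged across control plates, cut at about 5.2% in these data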
* = called active by the depositor; nt = no result shown. Most compounds without a hit are left out; they make up all but 5.4% or so of the library.

SMILES	ALR H2O2 inh	Granule exo inh	GASC-1 inh	M18AAP inhibitor	SMARCA2 activ	beta cell repl	SMARCA2 act conf	VP16 Luc act
O=C(/C=C/c1ccco1)Nc1cccnc1Cl	nt	-5	-4	-2	9.3*	0	6	6.8*
Cc1ccc(C(=O)/C=C2\NCCNC2=O)cc1	4	0	0	2	12*	-2	12*	15*
Cc1c(/C=C/C(=O)c2ccc(O)cc2)cnn1C	-7	-7	0	-3	8.0*	0	14*	6.9*
C/C(=N\NC(=O)c1nn(C)cc1Cl)c1ccncc1	0	-1	-9	-9	9.5*	0	0	-1
O=C(Nc1cccnc1)c1ccc(CSc2ccc(Cl)cc2)o1	nt	nt	nt	nt	-5	nt	nt	nt
CSc1nc2c([nH]1)c(=S)n(C)c(=O)n2C	nt	-13	nt	nt	8.4*	nt	9.0*	1
Brc1ccc(-c2nnc(-c3ccc4c(c3)OCO4)o2)o1	0	-2	9	-7	7	-5	nt	nt
COc1ccc(Nc2nc(C)c(-c3ccccc3)s2)cc1	61	14	0	1	11*	nt	4	5.9*
Cn1cccc1C(=O)NCC1COc2ccccc2O1 (stereo unspecified)	nt	1	nt	nt	11*	3	10*	7.1*
COc1ccc(/C=C/C(=O)NC(=S)Nc2ccc(S(=O)(=O)Nc3nccnc3OC)cc2)cc1	nt	-2	1	1	13*	0	1	1
O=C(Nc1cccc(C(F)(F)F)c1)C(=O)N1CCCCC1	-30	-3	-11	0	9.5*	0	2	3
c1ccc(-c2nnc(-c3ccco3)o2)cc1	6	-3	6	9	8.4*	-1	7	9.0*
CCC(C(=O)Nc1ccc2c(c1)OCCO2)n1nnc2ccccc2c1=O (stereo unspecified)	3	-2	10	-6	8.7*	0	2	6.1*
CCc1nc2ccc(C(=O)NCc3ccccc3OC)cn2c1N(CC)Cc1cccc(Br)c1	nt	6	nt	nt	-4	nt	nt	nt
CCOC(=O)c1cn2nc(Oc3ccc(C)cc3)ccc2n1	0	0	10	-7	15*	0	2	2
COc1cncc(C#Cc2ccccn2)c1	nt	-8	nt	nt	-4	nt	nt	nt
c1coc(-c2nnc(-c3ccc4c(c3)OCO4)o2)c1	nt	nt	nt	-1	10*	-1	8.4*	11*
COc1ccc(C(=O)Cc2ccc3c(c2)OCO3)c(O)c1	-2	13	-3	-3	8.2*	-2	1	8.9*
O=C(CCC(NC(=O)OCc1ccccc1)C(=O)OCc1ccccc1)NCC(=O)OCc1ccccc1 (stereo unspecified)	-5	39	-15	1	-3	0	nt	nt
CCCCCCCCN1C(=O)[C@@H](CC(=O)NCCc2ccccc2OC)C[C@@]2(C(=O)OC)C1=C[C@H](C(C)C)O[C@@H]2C1CC1	nt	nt	nt	nt	-2	nt	nt	nt
O=C(Cn1cc(C(F)(F)F)ccc1=O)N1CCc2ccccc2C1	3	-1	20	nt	8.0*	5	4	1
COc1ccc(/C=C/C(=O)NC(=S)Nc2ccc(S(=O)(=O)Nc3cc(OC)ncn3)cc2)cc1	nt	3	nt	-9	2	nt	nt	nt
COc1cc(CN2C[C@@H](CO)O[C@@H](n3cnc4c(N5CCCC5)ncnc43)C2)cc(OC)c1OC	nt	-3	nt	nt	-4	nt	nt	nt
N#Cc1c2ccc([N+](=O)[O-])cc2[n+]([O-])n1-c1ccccc1	-2	-5	-3	nt	8.5*	-8	13*	8.9*
COc1ccc(C(=O)C[C@@H]2OC3CCCCC3N2S(=O)(=O)c2ccc(C)cc2)cc1OC (stereo partly specified)	nt	-16	nt	nt	0	nt	nt	nt
SMILES	ALR H2O2 inh	Granule exo inh	GASC-1 inh	M18AAP inhibitor	SMARCA2 activ	beta cell repl	SMARCA2 act conf	VP16 Luc act
Oc1[nH]c(N=C2N=c3ccccc3=N2)c2ccccc12	-2	-14	-8	10	14*	nt	7	37*
COc1cccc(CC(NC(C)=O)C(=O)NC2CCN(c3c4c(nc5ncnn35)CCC4)CC2)c1 (stereo unspecified)	nt	-1	nt	-7	8.4*	nt	-2	0
CS(=O)(=O)Nc1ccc(C(=O)Nc2ccc3ccccc3c2)cc1	nt	8	1	-1	8.4*	-1	16*	7.2*
CCc1nn(C(CC)C(=O)NCc2cccc(OC)c2)c(=O)c2cc3occc3n12 (stereo unspecified)	-2	2	-5	7	-3	8	nt	nt
Clc1ccc(-c2nnc(-c3ccccc3)o2)cn1	-5	-6	8	-2	8.6*	nt	4	4
FC(F)(F)c1ccc(-c2cccc3c2C2CC3CCN2Cc2ccc3c(c2)OCO3)cc1 (stereo unspecified)	nt	0	nt	nt	-4	nt	nt	nt
COc1ccc(CC(=O)Oc2cc(C)ccc2C)cc1	nt	-1	-8	-14	2	-5	nt	nt
Cc1ccc(O)c(NC(=S)NC(=O)/C=C/c2ccco2)c1	30	3	-8	-5	4	-4	nt	nt
CCCn1c2ccccc2c2nc3ccccc3nc21	-12	1	-3	-4	7	-1	nt	nt
COC(=O)[C@@]12C[C@@H](CC(=O)N3CCCCC3)C(=O)N(Cc3ccco3)C1=CCC(C)(C)C2	nt	-6	nt	nt	0	nt	nt	nt
COc1ccc(C(=O)Nc2ccc3ccccc3c2)cc1	nt	-9	-5	-4	4	-5	nt	nt
CC(NCc1ccco1)C(=O)N1CCCN(C)CC1 (stereo unspecified)	nt	nt	nt	nt	3	nt	nt	nt
COC(=O)[C@]12C[C@H](CC(=O)N3CCN(C(=O)C4CC4)CC3)C(=O)N(Cc3ccco3)C1=C[C@H](C(C)(C)C)O[C@@H]2C	nt	nt	nt	nt	-2	nt	nt	nt
COc1ccc(-c2csc(C(C)(O)c3cccnc3)n2)cc1 (stereo unspecified)	nt	10	nt	nt	-4	nt	nt	nt
COc1ccc(CC(=O)c2ccc(O)cc2O)cc1	64	-4	-23	-1	5	-2	nt	nt
OCC(Cc1ccccc1)Nc1c2ccccc2nc2ccccc12 (stereo unspecified)	-5	18	-4	-1	9.8*	0	5	2
NC(=O)c1ncn([C@@H]2O[C@H](CNCc3cc(Br)ccc3OCc3ccccc3)[C@@H](O)[C@H]2O)n1	nt	0	nt	nt	16*	nt	-5	0
COC(=O)CSc1nc(N)c(C#N)c(-c2ccco2)c1C#N	nt	0	4	1	0	-3	nt	nt

High-throughput results as filed in PubChem BioAssay.
